Sampled rows, rich in hits. Any-hit rate of the full collection: about 2.4%.
D2 antagonist: antagonists of human D2 dopamine receptor; P14416; HEK293 TREx D2 cells, calcium flux, dopamine EC80; inhibition, % at 10 µM; 340,000 tested, 2% active; AID 485344; in the data active = inhibition above about 30%; inactive = below that, where a call was filed; also: 0% is about no effect
Target sequence (P14416 whole entry, looked up): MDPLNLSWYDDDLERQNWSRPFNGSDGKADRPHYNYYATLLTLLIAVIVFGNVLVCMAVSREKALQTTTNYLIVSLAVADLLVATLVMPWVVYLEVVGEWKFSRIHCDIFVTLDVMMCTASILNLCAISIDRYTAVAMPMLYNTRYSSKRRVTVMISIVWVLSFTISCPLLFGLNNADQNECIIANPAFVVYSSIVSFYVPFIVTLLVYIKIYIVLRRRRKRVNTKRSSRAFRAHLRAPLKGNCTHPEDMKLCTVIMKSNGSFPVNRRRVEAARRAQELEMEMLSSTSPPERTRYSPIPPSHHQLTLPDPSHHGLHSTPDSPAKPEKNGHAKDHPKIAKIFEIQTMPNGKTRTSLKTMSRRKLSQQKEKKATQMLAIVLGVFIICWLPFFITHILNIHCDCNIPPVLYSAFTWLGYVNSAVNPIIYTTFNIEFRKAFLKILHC
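Measurement of antagonist activity uses fluorescent calcium dye in inducible HEK293 T-REx D2 cells: 10 s baseline, compound addition with 180 s read, EC80 dopamine addition with a further 180 s read.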
D2 ag-1: agonists of human D2 dopamine receptor; HEK293 T-REx D2 cells, calcium flux agonist mode; activation, % at 2 µM; 340,000 tested, 0.53% active; AID 485358;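 active = activation over 3 SD above normal in the single-dose calcium agonist read, cut at about 30% in these data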; also: 0% is about no effect
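Tetracycline-induced HEK293 Trex cells with D2 receptor force-coupled to calcium signaling, plated overnight at 30 C and loaded with no-wash calcium dye. Calcium flux read kinetically for 180 s after compound addition; responses flag agonists.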
D2 ag-2: human D2 receptor agonism in beta-arrestin assay. P14416. DiscoveRx PathHunter D2 beta-arrestin, luminescence, 90 min; 100% = 57 uM dopamine signal. activation, % (test concentration not listed). 360,000 tested, 0.084% active; in the data active = activation above about 40%; inconclusive = between about 15% and that limit
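DiscoveRx PathHunter D2 beta-arrestin cells (2,100/well) attached overnight, then compound-stimulated 90 min at 37 C in HBSS/10 mM HEPES/0.1% Tween-20 buffer; beta-galactosidase complementation read by luminescence after 1 h at ambient temperature. Dopamine 57 uM final (EC100) as control.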
D2 PAM-1: positive allosteric modulators of human D2 dopamine receptor; P14416; HEK293 T-REx D2, calcium flux, EC20 dopamine potentiation; potentiation, % at 10 µM; 340,000 tested, 0.34% active;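 active = potentiation over 3 SD above the plate norm, cut at about 30% in these data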; also: 0% is about no effect
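Using a no-wash calcium dye in inducible, force-coupled HEK293 Trex cells expressing D2, we tracked fluorescence each second for 180 s after compound, then for 180 s after EC20 dopamine to detect augmented signalling.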
D2 PAM-2: human D2 receptor positive allosteric modulation. P14416. 360,000 tested, 0.23% active. DiscoveRx D2 beta-arrestin cells, luminescence, 90 min; 100% = 57 uM dopamine signal. potentiation, % (no concentration beside the values); in the data active = potentiation above about 50%; inconclusive = mostly about 30% to 49%
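D2 cells co-treated with compound plus 50 nM dopamine (EC20) for 90 min at 37 deg C to detect potentiation. Beta-arrestin recruitment was read as enzyme-fragment luminescence after 1 h at ambient temperature. Full response was set by 57 uM dopamine.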
* hit, by the source's call; ! = not confirmed by another sample.

Results for CC(C)OP(=O)(OC(C)C)C(Nc1ccc(C(=O)O)cc1)c1ccccc1 (stereo not given) ?
D2 antagonist: -4; D2 ag-1: 1; D2 ag-2: -7; D2 PAM-1: 30*; D2 PAM-2: -7

What do the screens show for `CCOc1ccc(C(=O)O/N=C(\N)c2ccc([N+](=O)[O-])cc2)cc1OCC`?
D2 antagonist: 14; D2 ag-1: 0; D2 ag-2: inconclusive; D2 PAM-1: 2; D2 PAM-2: 58*

What do the screens show for `CN1c2ccccc2C(C)(C)[C@]12C=Cc1cc(O)ccc1O2`?
D2 antagonist: -1; D2 ag-1: 0; D2 ag-2: -2; D2 PAM-1: -28; D2 PAM-2: 19

Results for CC(=O)NC(c1ccccc1)c1nc(-c2cccnc2)cs1 (stereo not given) ?
D2 ag-2: 2; D2 PAM-2: 2

How did NS(=O)(=O)c1ccc(NC(=O)CSc2nc3ccccc3n2-c2ccccc2)cc1 do in these assays?
D2 antagonist: 31*; D2 ag-1: -2; D2 ag-2: 4; D2 PAM-1: 15; D2 PAM-2: 3

How did Cc1ccc(/C=C/C(=O)NCCCc2ccccc2)cc1 do in these assays?
D2 antagonist: -12; D2 ag-1: -1; D2 ag-2: -5; D2 PAM-1: 9; D2 PAM-2: -20

What do the screens show for `Cc1ccccc1Nc1nc(-c2sc(NC(=O)c3cccc(Cl)c3)nc2C)cs1`?
D2 antagonist: -12; D2 ag-1: 0; D2 PAM-1: 31*

How did CC(C)(C)NC(=O)C(c1ccccc1)N(C(=O)CNC(=O)c1cccs1)c1cccnc1 (stereo not given) do in these assays?
D2 antagonist: -15; D2 ag-1: 0; D2 ag-2: -3; D2 PAM-1: -3; D2 PAM-2: -2

How did CC(C)Oc1cccc(C2CC(=O)Nc3cc4c(cc32)OCO4)c1 (stereo not given) do in these assays?
D2 ag-1: 6; D2 PAM-1: 0

How did Cc1ccccc1Cn1c(CN2CCC(C(=O)NCc3cccnc3)CC2)cc2ccccc21 do in these assays?
D2 PAM-1: 5

Results for COc1ccc(OC)c(NC(=O)Nc2nnc([C@H]3C[C@H](O)[C@@H](CO)O3)s2)c1 ?
D2 ag-2: -3; D2 PAM-2: -4

Results for COc1ccc(S(=O)(=O)N2CCOC23CCN(C(=O)c2ccccc2Br)CC3)cc1 ?
D2 antagonist: 26; D2 ag-1: 0; D2 ag-2: -3; D2 PAM-1: 71*; D2 PAM-2: -4

Results for O=C(O)c1ccccc1S(=O)(=O)Cc1ccccc1 ?
D2 antagonist: 36*; D2 ag-1: 1; D2 ag-2: -2; D2 PAM-1: -11; D2 PAM-2: -5

What do the screens show for `COc1cc2[nH]c(C(=O)NCCc3ccccc3)cc2c(OC)c1OC`?
D2 antagonist: 79*; D2 ag-1: -1; D2 ag-2: -1; D2 PAM-1: -14; D2 PAM-2: -24

How did CCCCNc1ccc2c3c(cccc13)C(=O)N(CCCC)C2=O do in these assays?
D2 antagonist: 81*; D2 ag-1: 185*; D2 ag-2: 6; D2 PAM-1: -28; D2 PAM-2: -4

How did OC1(c2ccc3c(c2)OCO3)CCN(Cc2ccc(F)cc2)CC1 do in these assays?
D2 antagonist: 73*; D2 ag-1: 2; D2 ag-2: -6; D2 PAM-1: -22; D2 PAM-2: -40

What do the screens show for `COc1ccc(-c2noc(-c3ccco3)n2)cc1OC`?
D2 antagonist: -6; D2 ag-1: 1; D2 ag-2: 0; D2 PAM-1: 36*; D2 PAM-2: 6

Results for CCCCNc1nc2ccccc2n1CC(=O)N1CCc2ccccc2C1 ?
D2 antagonist: 53*; D2 ag-1: 0; D2 ag-2: -6; D2 PAM-1: -24; D2 PAM-2: -27

How did CCn1c(SCc2ccc(OC)c(F)c2)nc2ccccc2c1=O do in these assays?
D2 antagonist: -17; D2 ag-1: 3; D2 ag-2: 6; D2 PAM-1: 33*; D2 PAM-2: -1

What do the screens show for `Fc1ccc(Nc2nc3ccccc3s2)cc1`?
D2 antagonist: 33*; D2 ag-1: 1; D2 ag-2: 3; D2 PAM-1: -5; D2 PAM-2: -36

How did Cc1oc2cc(O)ccc2c(=O)c1Oc1ccccc1 do in these assays?
D2 antagonist: 17; D2 ag-1: 0; D2 ag-2: -3; D2 PAM-1: 5; D2 PAM-2: -17

Results for CCOC(=O)CCCCCN1C(=O)c2cccc3cccc(c23)C1=O ?
D2 antagonist: 3; D2 ag-1: -1; D2 ag-2: 2; D2 PAM-1: 30*; D2 PAM-2: 1

What do the screens show for `COC(=O)c1ccc(CNC(=O)c2ccc(S(=O)(=O)N(C)c3ccccc3OC)cc2)cc1`?
D2 antagonist: 49*; D2 ag-1: 1; D2 ag-2: 10; D2 PAM-1: -21; D2 PAM-2: 0

Results for COc1ccc(NC(=O)CCc2nnc3ccc(N4CCC(C)CC4)nn23)cc1 ?
D2 antagonist: -6; D2 ag-1: 1; D2 ag-2: -1; D2 PAM-1: -3; D2 PAM-2: -4

What do the screens show for `O=C(CN1CCN(c2ccc(O)cc2)CC1)Nc1ccc2c(c1)OCCO2`?
D2 antagonist: -10; D2 ag-1: 36*; D2 ag-2: inconclusive; D2 PAM-1: -9; D2 PAM-2: -10

How did O=C(c1ccccc1Cl)N1CCNCC1 do in these assays?
D2 antagonist: -8; D2 ag-1: -1; D2 ag-2: -2; D2 PAM-1: -2; D2 PAM-2: -5

How did CCN1CCN(C(=O)c2ccc3c(c2)c(C)c(C)n3Cc2ccccc2)CC1 do in these assays?
D2 antagonist: 38*; D2 ag-1: 0; D2 ag-2: -1; D2 PAM-1: -32; D2 PAM-2: -16

What do the screens show for `COc1ccc(C2=Nc3ccc(Br)cc3C(c3ccccc3)N2CC(=O)NN)cc1` (stereo not given)?
D2 ag-2: -2; D2 PAM-1: -26; D2 PAM-2: -32

How did CC(C)C(NC(=O)c1ccc(C(C)(C)C)cc1)C(=O)Nc1cccc(S(N)(=O)=O)c1 (stereo not given) do in these assays?
D2 antagonist: -12; D2 ag-1: -1; D2 ag-2: -1; D2 PAM-1: 37*; D2 PAM-2: -42

What do the screens show for `O=C(NCCS(=O)(=O)N1CCN(c2ccc(F)cc2)CC1)C1CC(=O)N(c2ccccc2)C1` (stereo not given)?
D2 antagonist: -11; D2 ag-1: 0; D2 ag-2: 0; D2 PAM-1: -9; D2 PAM-2: 6

What do the screens show for `COc1ccc(NC(=O)C/C(C)=N/NC(=O)c2ccccn2)c(OC)c1`?
D2 antagonist: 15; D2 ag-1: -1; D2 ag-2: 5; D2 PAM-1: 30*; D2 PAM-2: -5

How did O=[N+]([O-])c1cccc(C2Nc3cccc4cccc(c34)N2)c1 do in these assays?
D2 antagonist: -6; D2 ag-1: 0; D2 ag-2: inconclusive; D2 PAM-1: -3; D2 PAM-2: 105*

Results for Clc1ccc(OCCCN2CCCC2)cc1Cl ?
D2 antagonist: 7; D2 ag-1: 0; D2 ag-2: 3; D2 PAM-1: -24; D2 PAM-2: -12

Screening data deposited in PubChem by National Center for Advancing Translational Sciences (NCATS).
